Reference: the supplement of paper PMC9694430

Key:
Experiment in all cases: thermal shift delta Tm vs DMSO control; higher = stronger stabilization (binding)
Details in all cases: 12.5 µM; protein concentration 2 µM
LOC_OS01G01410-cb001 = system: LOC_OS01G01410-cb001
Procedure, shortened: (§1)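 Purified, E. coli-expressed rice kinase domain constructs were tested by differential scanning fluorimetry in 96-well plates: 19.5 μl of 2 μM kinase in 100 mM potassium phosphate pH 7.5, 150 mM NaCl, 10% glycerol, 5 × SYPRO Orange, plus compound in DMSO. Fluorescence was read from 25°C to 95°C at 0.05°C/s. Melting temperatures came from Boltzmann fits, and the shift is the triplicate mean relative to protein with DMSO alone.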

LOC_OS01G02750-cb003 = system: LOC_OS01G02750-cb003
Procedure, shortened: as §1

LOC_OS01G10900-cb004 = system: LOC_OS01G10900-cb004
Procedure, shortened: as §1

LOC_OS01G13800-cb001 = system: LOC_OS01G13800-cb001
Procedure, shortened: as §1

LOC_OS01G14860-cb001 = system: LOC_OS01G14860-cb001
Procedure, shortened: as §1

LOC_OS01G21960-cb002 = system: LOC_OS01G21960-cb002
Procedure, shortened: as §1

LOC_OS01G39600-cb002 = system: LOC_OS01G39600-cb002
Procedure, shortened: as §1

LOC_OS01G48390-cb002 = system: LOC_OS01G48390-cb002
Procedure, shortened: as §1

LOC_OS01G51400-cb002 = system: LOC_OS01G51400-cb002
Procedure, shortened: as §1

LOC_OS01G52050-cb004 = system: T1, LOC_OS01G52050-cb004
T1 sequence (whole entry): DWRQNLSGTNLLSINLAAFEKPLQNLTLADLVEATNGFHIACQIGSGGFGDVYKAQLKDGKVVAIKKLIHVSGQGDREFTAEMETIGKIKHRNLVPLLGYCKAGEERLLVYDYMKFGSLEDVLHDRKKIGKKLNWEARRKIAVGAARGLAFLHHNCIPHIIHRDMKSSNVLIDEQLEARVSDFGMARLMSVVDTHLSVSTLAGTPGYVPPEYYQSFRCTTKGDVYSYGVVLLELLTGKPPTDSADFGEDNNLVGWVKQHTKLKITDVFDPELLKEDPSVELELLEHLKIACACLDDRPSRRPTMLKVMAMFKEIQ
Procedure, shortened: as §1

LOC_OS01G57100-cb003 = system: LOC_OS01G57100-cb003
Procedure, shortened: as §1

LOC_OS01G60330-cb001 = system: LOC_OS01G60330-cb001
Procedure, shortened: as §1

LOC_OS01G60700-cb002 = system: LOC_OS01G60700-cb002
Procedure, shortened: as §1

LOC_OS01G63280-cb003 = system: LOC_OS01G63280-cb003
Procedure, shortened: as §1

LOC_OS01G67340-cb003 = system: LOC_OS01G67340-cb003
Procedure, shortened: as §1

LOC_OS01G70970-cb002 = system: LOC_OS01G70970-cb002
Procedure, shortened: as §1

LOC_OS02G07810-cb001 = system: LOC_OS02G07810-cb001
Procedure, shortened: as §1

LOC_OS02G08530-cb003 = system: LOC_OS02G08530-cb003
Procedure, shortened: as §1

LOC_OS02G14120-cb001 = system: LOC_OS02G14120-cb001
Procedure, shortened: as §1

LOC_OS02G17970-cb001 = system: LOC_OS02G17970-cb001
Procedure, shortened: as §1

| SMILES | thermal shift delta Tm (LOC_OS01G01410-cb001) [°C] | thermal shift delta Tm (LOC_OS01G02750-cb003) [°C] | thermal shift delta Tm (LOC_OS01G10900-cb004) [°C] | thermal shift delta Tm (LOC_OS01G13800-cb001) [°C] | thermal shift delta Tm (LOC_OS01G14860-cb001) [°C] | thermal shift delta Tm (LOC_OS01G21960-cb002) [°C] | thermal shift delta Tm (LOC_OS01G39600-cb002) [°C] | thermal shift delta Tm (LOC_OS01G48390-cb002) [°C] | thermal shift delta Tm (LOC_OS01G51400-cb002) [°C] | thermal shift delta Tm (LOC_OS01G52050-cb004) [°C] | thermal shift delta Tm (LOC_OS01G57100-cb003) [°C] | thermal shift delta Tm (LOC_OS01G60330-cb001) [°C] | thermal shift delta Tm (LOC_OS01G60700-cb002) [°C] | thermal shift delta Tm (LOC_OS01G63280-cb003) [°C] | thermal shift delta Tm (LOC_OS01G67340-cb003) [°C] | thermal shift delta Tm (LOC_OS01G70970-cb002) [°C] | thermal shift delta Tm (LOC_OS02G07810-cb001) [°C] | thermal shift delta Tm (LOC_OS02G08530-cb003) [°C] | thermal shift delta Tm (LOC_OS02G14120-cb001) [°C] | thermal shift delta Tm (LOC_OS02G17970-cb001) [°C] |
| --- | --- | --- | --- | --- | --- | --- | --- | --- | --- | --- | --- | --- | --- | --- | --- | --- | --- | --- | --- | --- |
| CN(C)C/C=C/C(=O)Nc1cc2c(Nc3ccc(F)c(Cl)c3)ncnc2cc1O[C@H]1CCOC1 [Afatinib (BIBW2992)] | 1.12 | -0.19 | 4 | 0.13 | 2.91 | -0.28 | 1.11 | 2.17 | 0.41 | 0.75 | 0.75 | 0.2 | 1 | -0.22 | -0.42 | 0.44 | 0.56 | 0.76 | 2.04 | -0.15 |
| O=C(c1ccc(Nc2nccc(-c3cc4ccccc4s3)n2)cc1)N1CCC(N2CCCC2)CC1 [IKK-16 (IKK Inhibitor VII)] | 2.52 | 2.69 | 4.53 | -0.34 | 5.72 | 2.79 | 8.28 | 1.72 | -0.14 | 4.5 | 0.94 | 12.6 | 0.43 | 2.16 | 3.52 | 2.66 | 0 | 2.32 | 11.1 | 0.35 |
| CC(C)(O)CNc1ncc(-c2ccnc(Nc3ccncc3)n2)c(CC2CC2)n1 [VPS34 inhibitor 1 (Compound 19, PIK-III analogue)] | 0.51 | 1.04 | 5.05 | 0.63 | 2.25 | 0.87 | 0.48 | 1.46 | 0.29 | 4.06 | 1.59 | 0.38 | 0.34 | 0.12 | -0.02 | 0.5 | -0.03 | 0.85 | 4.52 | 0.28 |
| CCNC(=O)C#Cc1ccc2c(C(=Nc3ccc(CN(C)C)cc3)c3ccccc3)c(O)[nH]c2c1 | 1.75 | 1.1 | 0.16 | -0.3 | 5.63 | 0.65 | 3.52 | 1.35 | -0.33 | 2.8 | -0.26 | 0.78 | 0.32 | 0.72 | 1.01 | 13.4 | 0.15 | 2.16 | 0.91 | 0.63 |
| O=C1NC(=O)C(=Cc2ccc(-c3ccc(F)cc3)o2)S1 (stereo in doubt) | 0.61 | 1.08 | 0.58 | 0.53 | 0.85 | 1.54 | 0.11 | 0.58 | 0.18 | 0.58 | 3.43 | 0.21 | 0.92 | 0.52 | 1.18 | 0.36 | 1.67 | 1.15 | 0.34 | 1.28 |
| Cn1cc(-c2ccc3nnc(C(F)(F)c4ccc5ncccc5c4)n3n2)cn1 | 1.27 | -0.24 | 5.11 | 0.46 | 0.28 | 1.41 | 1.09 | 0.82 | 0.35 | 1.02 | 1.42 | 1.1 | 1.32 | 0.31 | -0.37 | 0.13 | 0.91 | 1.21 | 2.28 | 0.51 |
| CCc1cccc(CC)c1NC(=O)N1Cc2[nH]nc(NC(=O)c3ccc(N4CCN(C)CC4)cc3)c2C1 | 0.31 | 0.54 | 0.87 | -0.49 | 0.31 | 0.34 | 2.21 | 0.01 | 0 | 0.17 | 0.59 | 0.73 | 0.44 | 0.43 | -0.29 | 0.21 | 0.66 | 0.96 | 4.48 | 0.32 |
| CCc1cc(Nc2nccc(-c3c(-c4ccc(OC)c(C(=O)Nc5c(F)cccc5F)c4)nc4ccccn34)n2)c(OC)cc1N1CCC(N2CCN(S(C)(=O)=O)CC2)CC1 | 1.23 | -0.77 | 0.34 | 0.56 | 0.33 | 1.05 | 1.04 | 0.41 | 0.3 | 0.04 | 1.35 | 0.65 | 1.19 | 0.43 | 0.06 | 0.26 | 0.77 | 0.82 | 0.04 | 0.47 |
| C=CC(=O)Nc1cc(Nc2nccc(-c3c[nH]c4ccccc34)n2)c(OC)cc1N(C)CCN(C)C | 0.92 | 0.98 | 0.33 | 0.08 | 0.37 | 0.6 | 0.12 | 0.83 | 0.34 | 0.96 | 1.63 | 0.87 | 1.61 | 0.65 | 0.79 | 0.59 | 0.87 | 5.01 | 4.93 | 1.65 |
| Cc1c(C(=O)Nc2ccc(Oc3ccnc4[nH]cc(-c5ccccc5)c34)c(F)c2)c(=O)n(-c2ccc(F)cc2)n1C | 0.66 | 2.79 | 1.91 | 0.84 | 0.67 | 1.55 | 2.37 | 1.72 | 0.78 | 2.8 | 1.48 | 5.65 | 1.25 | 5.92 | 1.81 | 1.29 | 0.68 | 3.76 | 6.85 | 1.44 |
| c1ccc(-c2[nH]ncc2-c2ccnc3ccccc23)nc1 | 0.44 | 0.87 | 0.58 | 0.69 | 0.36 | 0.76 | 0.33 | 0.11 | 0.03 | 0.61 | 0.37 | -0.07 | 0.62 | -0.05 | 0.51 | -0.04 | 0.95 | 0.29 | 2.26 | 0.56 |
| CC1(C)OCCn2c1nc1c(N3CCOCC3)nc(-c3cnc(N)nc3)nc12 | 2.4 | 0.54 | 1.05 | 0.07 | 0.3 | 1.06 | 0.85 | 0.14 | 0.12 | 0.62 | -0.05 | 5.04 | 0.81 | -0.02 | 0.53 | 1.29 | 0.49 | 1.45 | 0.72 | 0.78 |
